Several values for one entry are separate records, joined by “and”; a condition that tells them apart may be missing. Equal values may be shown once. Inconclusive results are not listed. Activity calls are given as the source filed them. Unless noted, calls follow the shape of the dose curve; as a rule, active = well fitted curve in the direction sought with a large enough effect; inconclusive = small, poorly fitted or top-dose-only effect, or another doubt; inactive = no such curve, though single readings can be large; an effect the other way counts as inactive or inconclusive.

In assay [1] the target is Rap guanine nucleotide exchange factor 4 (Homo sapiens) (UniProt Q8WZA2). Briefly: Confirmatory qHTS for antagonist of cAMP-regulated guanine nucleotide exchange factor 4 (EPAC2) (AID 1645885; also: nearly all actives have a fitted effect of over 25% in size; also: potency is read from the fitted curve at half-maximal effect; as to activity change, negative = inhibition: % is scaled to controls: 0 for no effect and ±100 for the full control effect). (In general: Quantitative high-throughput screening tests each substance at several concentrations.)
Assay [2] addresses Phospholipid hydroperoxide glutathione peroxidase GPX4 (Homo sapiens) (UniProt P36969). Nature of the assay: Primary qHTS Assay for Inhibitors of Recombinant Selenoprotein Glutathione Peroxidase 4 (GPX4) (AID 1845192). Also: nearly all actives have a fitted effect of over 65% in size. As to activity change, negative = inhibition: % is scaled to controls: 0 for no effect and ±100 for the full control effect. In a few lines: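 NADPH consumption followed by fluorescence at 340/450 nm, t=0 and after 15 min at room temperature. Reaction started with cumene hydroperoxide (0.5 mM final) after 30 min compound–GPX4 preincubation; final 200 nM GPX4, 100 nM GR, 1 mM GSH, 0.5 mM NADPH.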

For assay [3], the target named is Catechol O-methyltransferase (Homo sapiens) (UniProt P21964). Nature of the assay: Confirmatory Screen for Target Class Profiling of Small Molecule Inhibitors of Methyltransferases (AID 1745852; calls by dose curve; also: potency is read from the fitted curve at half-maximal effect; as to activity change, negative = inhibition: % is scaled to controls: 0 for no effect and ±100 for the full control effect). The note with it: MTase-Glo luminescence, SAH detection, recombinant enzyme; measured here: COMT max response; stronger effect = lower value.
Assay [4] concerns the target Guanidinoacetate N-methyltransferase (Homo sapiens) (UniProt Q14353). The assay is described as above. Conditions: MTase-Glo luminescence, SAH detection, recombinant enzyme; activity change, negative = inhibition: at 57.3 µM (top of the series).
The target in assay [5] is Nicotinamide N-methyltransferase (Homo sapiens) (UniProt P40261). The assay is described as above. Conditions: MTase-Glo luminescence, SAH detection, recombinant enzyme; measured here: NNMT max response; stronger effect = lower value.
For assay [6], the target named is Phenylethanolamine N-methyltransferase (Homo sapiens) (UniProt P11086). The description is as above. Conditions: MTase-Glo luminescence, SAH detection, recombinant enzyme; measured here: PNMT max response; stronger effect = lower value.
For assay [7], the target named is Glutathione peroxidase 1 (Homo sapiens) (UniProt P07203). Briefly: Primary qHTS Assay for Inhibitors of Recombinant Selenoprotein Glutathione Peroxidase 1 (GPX1) (AID 1845191). Also: nearly all actives have a fitted effect of over 65% in size. In a few lines: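 NADPH consumption tracked by fluorescence at 340/450 nm between t=0 and t=15 min, room temperature. Final mix: 10 nM GPX1, 100 nM glutathione reductase, 1 mM GSH, 0.5 mM NADPH, 0.5 mM cumene hydroperoxide, 0.01% BSA; 30 min compound–enzyme preincubation.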

Assay [8] has as its target Luciferin 4-monooxygenase (Photinus pyralis) (UniProt P08659). Nature of the assay: Primary firefly luciferase (FLuc) qHTS assay for identification of artifact compounds. (AID 1845220). Also: nearly all actives have a fitted effect of over 60% in size.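 As to activity change, negative = inhibition: plate controls were DMSO vehicle for no effect and no enzyme for full effect.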 Summed up: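 FLuc 10 nM; luciferin 10 uM; ATP 10 uM; Tris-acetate pH 7.6, Mg-acetate 10 mM; 15 min RT preincubation; 5 min reaction; luminescence.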
Assay [9] in a line: Primary fluorescence-based thiol-reactive (MSTI) qHTS assay for identification of artifact compounds. (AID 1845221). Also: nearly all actives have a fitted effect of over 65% in size. Also: potency is read from the fitted curve at half-maximal effect. Summed up:
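Probe: MSTI 4 uM, PBS pH 7.4, 2% DMSO. Incubation 1 h, RT, light-protected. Readout fluorescence 525/598 nm.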

Assay [10] has as its system Nanoluciferase (engineered Oplophorus gracilirostris luciferase). Nature of the assay: Primary Nanoluciferase (NLuc) qHTS assay for identification of artifact compounds. (AID 1845222).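 Also: NLuc secreted into diluted conditioned medium of S16 cells; 0% = DMSO and -100% = no enzyme.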 In a few lines:
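NLuc from S16 cell medium (1:55) plus test compounds, 15 min, room temperature. Luminescence after Nano-Glo (1:100) addition, 5 min.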

The nature of assay [11]: NCATS anti-infectives library activity on HEK293 viability as a counter-qHTS vs the C. elegans viability qHTS (AID 1745854).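 Also: HEK293 cells exposed to compounds for 24 hr before the viability read; % is scaled to controls: 0 for no effect and ±100 for the full control effect.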 In a few lines:
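Counter-screen for cytotoxicity: HEK293, 24 hr, 37C, compounds up to 41.7 uM final (a dilution series, 1:5). Readout CellTiter-Glo luminescence, 10 min RT. Digitonin control, 83.3 uM final.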

Assay [12] in a line: NCATS anti-infectives library activity on the primary C. elegans qHTS viability assay (AID 1745855; calls by dose curve). In a few lines: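 GFP read-out by 488 nm laser cytometry at day 0, 3 and 7, gated on object perimeter, area and peak intensity, scored viability of PE254-GFP-FLuc worms exposed to compound in S medium with bacterial capsules at 21 °C.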
Assay [13] deals with Rap guanine nucleotide exchange factor 3 (Homo sapiens) (UniProt O95398). Briefly: Counterscreen qHTS for antagonist of cAMP-regulated guanine nucleotide exchange factor 3 (EPAC1) (AID 1645888).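 Also: fluorescence loss as bound BODIPY-GDP is released from Rap1B; % of control where 0% means no effect.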 Summed up:
(§1)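 Rap1B-BODIPY-GDP 250 nM + GDP 50 uM; cpds 7-pt, final 9.74 nM–152 uM (activator mode) or from 7.32 nM upwards (inhibitor mode); RT; FI 480/540 nm at 5 and 30 min, then ± cAMP, reread.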
For orientation: A counterscreen serves to expose hits that act by an unwanted route or on another target.

The target is the same in assay [14]. Nature of the assay: Counterscreen qHTS for agonist of cAMP-regulated guanine nucleotide exchange factor 3 (EPAC1) (AID 1645889). Also: % of control where 0% means no effect; nearly all actives have a fitted effect of over 40% in size. Summed up: as §1
Assay [15] in a line: Viability counterscreen for agonist of constitutive androstane receptor (CAR) against the NCATS DSHEA and TCM libraries (AID 1794838).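 Also: HepG2 cells with CYP2B6 reporter and hCAR plus 0.75 µM PK11195 antagonist; cells exposed to compound for 24 h; 0% is about no effect.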 Summed up: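 Multiplexed counterscreen: after 24 h compound exposure with 0.75 uM PK11195, HepG2-CYP2B6-hCAR viability was quantified fluorimetrically (CellTiter-Fluor, 405/540 nm) prior to the ONE-Glo luciferase read.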
Assay [16] is described as follows: HepG2 viability counterscreen (readout 2: ATP content) against the NCATS DSHEA and TCM libraries (AID 1794840).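 Also: HepG2 cells exposed to substances for about 24 h; 0% is about no effect.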 Summed up:
(§2)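 After HepG2 cells attach for ~4 h, substances are added and incubated ~24 h at 37C, 5% CO2. GF-AFC fluorescence then CellTiter-Glo luminescence give protease and ATP readouts.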

Assay [17] can be described thus: HepG2 viability counterscreen (readout 1: protease activity) against the NCATS DSHEA and TCM libraries (AID 1794841).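 Also: cells exposed to compounds for about 24 h before the protease read; 0% is about no effect.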 In a few lines:
as §2

Nicotinamide N-methyltransferase (Homo sapiens), sequence (P40261 whole entry, looked up): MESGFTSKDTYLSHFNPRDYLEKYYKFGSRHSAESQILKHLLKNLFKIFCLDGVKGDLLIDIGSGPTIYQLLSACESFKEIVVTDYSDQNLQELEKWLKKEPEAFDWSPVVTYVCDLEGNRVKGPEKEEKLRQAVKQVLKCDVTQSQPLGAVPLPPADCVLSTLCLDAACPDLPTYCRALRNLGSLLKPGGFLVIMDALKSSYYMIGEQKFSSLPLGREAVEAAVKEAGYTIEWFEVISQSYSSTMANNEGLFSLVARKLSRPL
Phospholipid hydroperoxide glutathione peroxidase GPX4 (Homo sapiens), sequence (P36969 whole entry, looked up): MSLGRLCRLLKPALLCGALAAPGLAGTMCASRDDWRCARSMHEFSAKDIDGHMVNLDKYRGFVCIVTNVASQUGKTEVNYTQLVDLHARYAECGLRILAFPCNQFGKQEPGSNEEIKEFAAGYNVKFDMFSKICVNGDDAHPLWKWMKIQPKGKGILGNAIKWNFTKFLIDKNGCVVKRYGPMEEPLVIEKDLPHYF
Catechol O-methyltransferase (Homo sapiens), sequence (P21964 whole entry, looked up): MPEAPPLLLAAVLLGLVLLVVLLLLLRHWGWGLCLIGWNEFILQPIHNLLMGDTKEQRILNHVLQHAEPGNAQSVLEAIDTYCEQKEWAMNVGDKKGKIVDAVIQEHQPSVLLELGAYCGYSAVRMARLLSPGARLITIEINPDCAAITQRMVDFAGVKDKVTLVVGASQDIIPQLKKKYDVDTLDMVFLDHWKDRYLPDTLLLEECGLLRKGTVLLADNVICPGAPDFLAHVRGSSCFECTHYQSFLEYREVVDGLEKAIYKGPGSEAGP
Glutathione peroxidase 1 (Homo sapiens), sequence (P07203 whole entry, looked up): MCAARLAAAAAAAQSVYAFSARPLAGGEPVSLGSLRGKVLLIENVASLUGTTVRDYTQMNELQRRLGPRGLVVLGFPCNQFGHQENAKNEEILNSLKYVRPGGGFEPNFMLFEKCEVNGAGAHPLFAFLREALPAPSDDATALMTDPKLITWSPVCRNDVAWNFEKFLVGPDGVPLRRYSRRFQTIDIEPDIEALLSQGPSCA
Phenylethanolamine N-methyltransferase (Homo sapiens), sequence (P11086 whole entry, looked up): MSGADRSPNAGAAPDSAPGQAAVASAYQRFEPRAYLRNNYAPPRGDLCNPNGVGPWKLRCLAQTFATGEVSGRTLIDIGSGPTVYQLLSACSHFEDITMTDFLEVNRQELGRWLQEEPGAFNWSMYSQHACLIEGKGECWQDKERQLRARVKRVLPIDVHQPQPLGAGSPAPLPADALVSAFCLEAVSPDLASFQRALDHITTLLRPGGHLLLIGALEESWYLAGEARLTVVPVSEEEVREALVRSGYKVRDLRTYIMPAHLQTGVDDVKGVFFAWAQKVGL
Rap guanine nucleotide exchange factor 4 (Homo sapiens), sequence (Q8WZA2 whole entry, looked up): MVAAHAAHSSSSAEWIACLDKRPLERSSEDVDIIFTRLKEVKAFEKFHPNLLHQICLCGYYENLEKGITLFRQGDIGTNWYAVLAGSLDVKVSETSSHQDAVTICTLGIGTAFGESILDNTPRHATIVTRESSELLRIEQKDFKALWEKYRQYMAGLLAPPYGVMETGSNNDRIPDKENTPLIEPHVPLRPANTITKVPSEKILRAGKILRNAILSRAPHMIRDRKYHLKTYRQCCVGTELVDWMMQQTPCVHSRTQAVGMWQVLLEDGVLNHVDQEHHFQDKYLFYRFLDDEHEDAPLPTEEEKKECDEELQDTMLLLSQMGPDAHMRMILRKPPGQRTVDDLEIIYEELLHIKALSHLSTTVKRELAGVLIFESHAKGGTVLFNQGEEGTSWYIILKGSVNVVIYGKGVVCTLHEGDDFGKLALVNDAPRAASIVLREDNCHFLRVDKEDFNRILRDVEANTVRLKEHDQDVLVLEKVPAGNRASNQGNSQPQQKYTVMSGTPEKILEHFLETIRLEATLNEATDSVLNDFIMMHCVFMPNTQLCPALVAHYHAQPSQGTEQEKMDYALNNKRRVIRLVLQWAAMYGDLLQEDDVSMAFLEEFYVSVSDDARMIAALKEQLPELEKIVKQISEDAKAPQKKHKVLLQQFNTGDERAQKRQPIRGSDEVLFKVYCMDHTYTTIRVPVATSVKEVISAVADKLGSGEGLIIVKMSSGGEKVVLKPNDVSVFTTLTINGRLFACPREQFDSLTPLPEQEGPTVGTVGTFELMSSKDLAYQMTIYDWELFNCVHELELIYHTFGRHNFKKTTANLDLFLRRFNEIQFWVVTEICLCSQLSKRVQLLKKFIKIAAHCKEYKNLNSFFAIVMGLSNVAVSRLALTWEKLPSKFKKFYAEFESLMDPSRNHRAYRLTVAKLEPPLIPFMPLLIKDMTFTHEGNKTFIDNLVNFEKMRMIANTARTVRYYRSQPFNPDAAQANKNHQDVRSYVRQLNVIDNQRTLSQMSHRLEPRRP
Rap guanine nucleotide exchange factor 3 (Homo sapiens), sequence (O95398 whole entry, looked up): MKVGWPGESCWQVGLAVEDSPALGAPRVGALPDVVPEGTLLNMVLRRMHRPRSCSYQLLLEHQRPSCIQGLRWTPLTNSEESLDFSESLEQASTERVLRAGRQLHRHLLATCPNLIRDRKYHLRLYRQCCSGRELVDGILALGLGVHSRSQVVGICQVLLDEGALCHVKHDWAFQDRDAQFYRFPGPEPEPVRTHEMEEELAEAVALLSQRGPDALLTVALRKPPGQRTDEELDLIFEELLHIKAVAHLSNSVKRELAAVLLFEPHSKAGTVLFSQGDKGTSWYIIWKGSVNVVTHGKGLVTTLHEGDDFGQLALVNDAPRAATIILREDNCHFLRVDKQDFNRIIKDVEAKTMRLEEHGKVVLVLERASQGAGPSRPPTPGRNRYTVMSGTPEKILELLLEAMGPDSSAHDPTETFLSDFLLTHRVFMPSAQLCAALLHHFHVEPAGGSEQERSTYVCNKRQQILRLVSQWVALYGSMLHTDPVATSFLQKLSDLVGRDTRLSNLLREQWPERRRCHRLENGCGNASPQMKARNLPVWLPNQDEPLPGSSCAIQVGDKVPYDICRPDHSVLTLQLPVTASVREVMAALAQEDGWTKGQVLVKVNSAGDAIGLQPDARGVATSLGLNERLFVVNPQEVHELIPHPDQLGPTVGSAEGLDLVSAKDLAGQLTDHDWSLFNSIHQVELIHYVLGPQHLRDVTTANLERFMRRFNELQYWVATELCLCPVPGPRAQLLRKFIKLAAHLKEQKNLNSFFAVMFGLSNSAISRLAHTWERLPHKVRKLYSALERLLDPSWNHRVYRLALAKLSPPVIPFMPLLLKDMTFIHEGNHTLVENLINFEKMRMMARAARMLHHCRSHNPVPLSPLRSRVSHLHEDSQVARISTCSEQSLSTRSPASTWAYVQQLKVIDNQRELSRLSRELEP

With `C[C@@H](O[C@H]1OCCN(Cc2n[nH]c(=O)[nH]2)[C@@H]1c1ccc(F)cc1)c1cc(C(F)(F)F)cc(C(F)(F)F)c1`, the Potency in assay [1] is 22.1 µM (active). Also, the Potency result in assay [2] is “inactive”.
With `c1cc(OCCN2CCCCC2)cc(-c2n[nH]c3ccc(-c4ncn[nH]4)cc23)c1`, the activity is -3.59% in assay [3], -12.9% in [5] and -6.71% in [6]. In assay [4], the activity change, negative = inhibition was 2.7%. The Potency entry in assay [7], in assay [2], in assay [8], in assay [9] and in assay [10] was “inactive” in each case.
For `Nc1[nH]nc2nnc(-c3c(-c4ccccc4)nn4ccccc34)cc12`, the figures for the activity in [3], in [5] and in assay [6] were -90.6%, -76.8% and -92.5%, respectively. Besides, in assay [4], the Potency was 19.2 µM (active). The Potency entry in assay [2], in assay [8] and in assay [10] was “inactive” in each case.
Turning to `CN1CCc2c(n(Cc3ccc(C(=O)NO)cc3)c3ccccc23)C1`, the values for the activity in [3], in assay [5] and in [6] were 0%, -0.568% and 4.88%, respectively. Moreover, the activity change, negative = inhibition in [4] stood at 0.311%. In addition, the Potency result in [7], in [2], in assay [8] and in assay [10] was “inactive” in each case.
For the compound `CC(C)CNc1ccnc(NCc2csc(-c3ccccc3)n2)n1`, the activity in [3] was -9.21%; in assay [5], -34.7%; in assay [6], -20.3%. For the same compound, the activity change, negative = inhibition in assay [4] is -8.39%. Besides, the Potency entry in assay [7], in assay [2], in assay [8], in [9] and in assay [10] was “inactive” throughout.
As for `N[C@@H](CC(=O)N1CCn2c(nnc2C(F)(F)F)C1)Cc1cc(F)c(F)cc1F`, the outcome in assay [11] was “inactive”.
Take `CC(C)CN(C[C@@H](O)[C@H](Cc1ccccc1)NC(=O)O[C@H]1CO[C@H]2OCC[C@H]21)S(=O)(=O)c1ccc(N)cc1`: in [11], the outcome is “inactive”. The Potency result in assay [7] is “inactive”.
Turning to `c1ccc(-c2oc3ncnc(NC[C@@H]4CCCO4)c3c2-c2ccccc2)cc1`, the activity in [3] was -58.1%; in assay [5], -46.6%; in assay [6], -56.7%. Also, the Potency in assay [4] was 24.1 µM (active). For the same compound, the Potency result in [7], in assay [2], in assay [8], in assay [9] and in assay [10] was “inactive” in each case.
Consider `Nc1ncnc2c1ncn2[C@@H]1O[C@H](CO)[C@@H](O)[C@@H]1O`, for which the outcome in assay [11] is “inactive”. Besides, the Potency entry in [7] and in [2] was “inactive” in each case.
Turning to `CNC(=O)c1ccc2c(C(=Nc3cccc(CN(C)C)c3)c3ccccc3)c(O)[nH]c2c1`, the activity in assay [3] is -17.1%; in [5], -21.7%; in assay [6], -16.3%. For the same compound, in assay [4], the activity change, negative = inhibition was -9.55%. Moreover, the Potency result in assay [7], in assay [8], in assay [9] and in assay [10] was “inactive” in each case.
With `Nc1ncnc2c1c(-c1cccc(OCc3ccccc3)c1)cn2C1CC(CN2CCC2)C1` (stereo unspecified), the activity in assay [3] is -26%; in [5] it was -29.1%; in assay [6], -91.7%. The Potency in assay [4] was 30.4 µM (active). For the same compound, the Potency result in assay [7], in assay [2], in assay [8] and in assay [9] was “inactive” in each case.
With `Cc1cn([C@@H]2C[C@@H](O)[C@H](CO)O2)c(=O)[nH]c1=O`, the outcome in [11] is “inactive”. For the same compound, the Potency result in assay [7] and in [2] was “inactive” throughout.
For `Clc1ccc(C2(c3ccc(-c4cn[nH]c4)cc3)CCNCC2)cc1`, the activity in assay [3] is 0.191%; in assay [5], -22.3%; in [6], -4.19%. In [4], the activity change, negative = inhibition came out at 0%. Moreover, the Potency entry in assay [7], in [2], in assay [8], in [9] and in assay [10] was “inactive” each time.
For `CN(C)CCCNC(=O)c1ccc(-c2cc(O)c3ncccc3c2)cc1`, the activity was -84% and -99.6% in [3]; -0.93% and -8.84% in assay [5]; -2.71% and -2.66% in [6]. In assay [4], the activity change, negative = inhibition is 2.82% and 3.64%. Also, the Potency entry in assay [12], in [7], in assay [2], in [8] and in [10] was “inactive” each time.
`CCN1C[C@H](C)n2c(c(O)c3c(=O)n(Cc4ccc(F)c(Cl)c4)nc(C(=O)NC)c32)C1=O`: the outcome in [11] is “inactive”. The Potency result in assay [12], in [7], in assay [2], in assay [8] and in assay [10] was “inactive” throughout. In addition, in assay [9], the Potency was 29.9 µM (active).
As for `CNC(=O)[C@H](Cc1ccccc1)NC(=O)[C@H](CC(C)C)[C@H](CSc1cccs1)C(=O)NO`, the outcome in assay [11] is “inactive”. In addition, the Potency result in [7] and in [2] was “inactive” each time.
Consider `CC(C)(F)C[C@H](N[C@@H](c1ccc(-c2ccc(S(C)(=O)=O)cc2)cc1)C(F)(F)F)C(=O)NC1(C#N)CC1`, for which the outcome in assay [11] is “inactive”. Besides, the Potency result in [7] and in assay [2] was “inactive” in each case.
`Cc1ccccc1-n1c(Cn2nc(-c3cccc(O)c3)c3c(N)ncnc32)nc2cccc(C)c2c1=O`: the activity in [3] was -10.8%; in [5], -28.8%; in [6] it was 1.94%. Further, the activity change, negative = inhibition in [4] worked out at 0%. Moreover, the Potency entry in assay [7], in [2], in [8], in assay [9] and in [10] was “inactive” throughout.
In the case of `O=c1cc(-c2ccc(O)c(O)c2)oc2cc(O)cc(O)c12`, the Potency entry in assay [1], in assay [15] and in assay [7] was “inactive” throughout. Moreover, the outcome in assay [13], in assay [14], in assay [16] and in [17] was “inactive” throughout.

For the origin of these results see PubChem BioAssay (NCATS).
